The test system of experiment [1] is TRPC4 beta (transient receptor potential cation channel C4), mouse. Nature of the experiment: activators of mouse TRPC4 channel, confirmation, cell-based, Fluo4 calcium, HEK293 TRPC4beta/mu-opioid, duplicates, 10 µM (AID 2426). The conditions noted are these: Fluo4 calcium fluorescence, at 10 µM; active compounds read high.
Experiment [2] deals with transient receptor potential cation channel C4 beta (TRPC4), mouse. Nature of the experiment: activators of mouse TRPC4 channel, confirmation, cell-based, second round, Fluo4, HEK293 TRPC4beta/mu-opioid, 1 µM (AID 2461;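 active = primary screen active and over 50% activation in each of two duplicate runs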). The conditions noted are these: Fluo4 calcium fluorescence, at 1 µM; active compounds read high.
Experiment [3] concerns TRPC4 (transient receptor potential cation channel C4 beta), mouse. Nature of the experiment: positive allosteric modulators of mouse TRPC4, confirmation, cell-based, second round, Fluo-4, HEK293 TRPC4beta/mu-opioid, 1 µM (AID 2554;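 active = primary screen hit whose fluorescence ratio, in both repeats, exceeds the weak agonist control mean by 3 SD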). The conditions noted are these: DAMGO EC20, Fluo-4 calcium flux, at 1 µM; active compounds read high.
Experiment [4] relates to TRPC4 beta (transient receptor potential cation channel C4), mouse. Nature of the experiment: positive allosteric modulators of mouse TRPC4, confirmation, cell-based, Fluo-4, HEK293 TRPC4beta/mu-opioid (AID 2555;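 active = primary screen hit whose calcium fluorescence ratio, in both repeats, exceeds the weak agonist control mean by 3 SD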). The conditions noted are these: DAMGO EC20, Fluo-4 calcium flux, at 10 µM; active compounds read high. For orientation: A change in cytosolic calcium serves as a functional read-out for many receptors and channels.

The target of experiment [5] is Short transient receptor potential channel 4 (Mus musculus) (UniProt Q9QUQ5). Nature of the experiment: inhibitors of mouse TRPC4 channel, confirmation, cell-based, Fluo4, HEK293 TRPC4beta/mu-opioid (AID 2636;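 active = calcium signal cut by more than 3 SD below the full-agonist control yet still positive, in both repeats and the earlier primary screen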). The conditions noted are these: DAMGO, Fluo4 calcium flux, at 10 µM; active compounds read high.
Chain of Short transient receptor potential channel 4 (Mus musculus) (Q9QUQ5 whole entry, looked up): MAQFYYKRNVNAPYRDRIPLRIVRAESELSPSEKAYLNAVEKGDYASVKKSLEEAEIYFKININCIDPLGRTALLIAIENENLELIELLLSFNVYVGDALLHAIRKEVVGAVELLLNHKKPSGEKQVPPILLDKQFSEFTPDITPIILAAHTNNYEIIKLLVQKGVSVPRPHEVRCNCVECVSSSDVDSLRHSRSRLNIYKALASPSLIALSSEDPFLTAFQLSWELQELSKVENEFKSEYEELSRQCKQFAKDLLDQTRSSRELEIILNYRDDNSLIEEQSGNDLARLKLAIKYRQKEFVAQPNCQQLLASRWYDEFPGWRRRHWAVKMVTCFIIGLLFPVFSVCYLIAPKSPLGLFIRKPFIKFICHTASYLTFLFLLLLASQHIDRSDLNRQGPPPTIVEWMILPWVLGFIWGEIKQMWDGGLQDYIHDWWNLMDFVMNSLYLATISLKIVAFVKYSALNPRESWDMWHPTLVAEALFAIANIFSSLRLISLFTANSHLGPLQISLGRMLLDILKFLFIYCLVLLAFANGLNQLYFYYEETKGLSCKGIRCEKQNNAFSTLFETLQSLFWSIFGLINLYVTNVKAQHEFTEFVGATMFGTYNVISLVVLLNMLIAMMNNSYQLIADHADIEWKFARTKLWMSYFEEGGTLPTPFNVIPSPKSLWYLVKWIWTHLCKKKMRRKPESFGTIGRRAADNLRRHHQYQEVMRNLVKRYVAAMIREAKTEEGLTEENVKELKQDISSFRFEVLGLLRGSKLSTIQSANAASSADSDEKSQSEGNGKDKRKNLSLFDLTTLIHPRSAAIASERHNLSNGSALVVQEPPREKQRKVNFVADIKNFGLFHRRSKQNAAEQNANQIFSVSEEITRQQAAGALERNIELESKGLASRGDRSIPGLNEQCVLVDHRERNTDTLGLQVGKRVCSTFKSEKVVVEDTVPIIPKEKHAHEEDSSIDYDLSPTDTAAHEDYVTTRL
Experiment [6] shares this target. Nature of the experiment: inhibitors of mouse TRPC4 channel, confirmation, cell-based, second round, Fluo4, HEK293 TRPC4beta/mu-opioid, 1 µM (AID 2637;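 active = calcium signal ratio cut to more than 3 SD under the fully stimulated control mean yet still positive, in both repeats and the primary screen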;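 for inhibition: percent of integrated ratio relative to wells lacking test compound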). The conditions noted are these: Fluo4 calcium flux, DAMGO, at 1 µM; active compounds read high.
Experiment [7] shares this target. Nature of the experiment: mouse TRPC4 channel activators, dose response, cell-based, HEK293 TRPC4/mu-opioid, Fluo-4 calcium (AID 434937;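 active = primary screen activator hit with a dose response curve and TRPC4 channel activation at any tested dose; inactive = no activation, no dose response, or not a primary hit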).
The target is the same in experiment [8]. Nature of the experiment: TRPC4 positive allosteric modulators, dose response, cell-based, HEK293 TRPC4/mu-opioid, Fluo-4 calcium, EC20 DAMGO (AID 434941;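 active = earlier screen potentiator hit that boosts the TRPC4 ion channel at some dose, with a dose response; inactive = no potentiation, no dose response, or not a prior hit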;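 note: calcium entry triggered by an EC20 dose of DAMGO at the co-expressed mu-opioid receptor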).
Experiment [9] deals with Short transient receptor potential channel 6 (Mus musculus) (UniProt Q61143). Nature of the experiment: inhibition of mouse TRPC6 channel, confirmation, selectivity assay for TRPC4 inhibitor project, cell-based, HEK293, membrane potential dye, duplicate (AID 434948;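 active = active in primary screen and both duplicates, each dropping signal beyond three positive-control SD with fluorescence still positive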). The conditions noted are these: HEK293 TRPC6, membrane potential dye fluorescence, at 10 µM, stimulated with maximal-effect acetylcholine; active compounds read high.
Chain of Short transient receptor potential channel 6 (Mus musculus) (Q61143 whole entry, looked up): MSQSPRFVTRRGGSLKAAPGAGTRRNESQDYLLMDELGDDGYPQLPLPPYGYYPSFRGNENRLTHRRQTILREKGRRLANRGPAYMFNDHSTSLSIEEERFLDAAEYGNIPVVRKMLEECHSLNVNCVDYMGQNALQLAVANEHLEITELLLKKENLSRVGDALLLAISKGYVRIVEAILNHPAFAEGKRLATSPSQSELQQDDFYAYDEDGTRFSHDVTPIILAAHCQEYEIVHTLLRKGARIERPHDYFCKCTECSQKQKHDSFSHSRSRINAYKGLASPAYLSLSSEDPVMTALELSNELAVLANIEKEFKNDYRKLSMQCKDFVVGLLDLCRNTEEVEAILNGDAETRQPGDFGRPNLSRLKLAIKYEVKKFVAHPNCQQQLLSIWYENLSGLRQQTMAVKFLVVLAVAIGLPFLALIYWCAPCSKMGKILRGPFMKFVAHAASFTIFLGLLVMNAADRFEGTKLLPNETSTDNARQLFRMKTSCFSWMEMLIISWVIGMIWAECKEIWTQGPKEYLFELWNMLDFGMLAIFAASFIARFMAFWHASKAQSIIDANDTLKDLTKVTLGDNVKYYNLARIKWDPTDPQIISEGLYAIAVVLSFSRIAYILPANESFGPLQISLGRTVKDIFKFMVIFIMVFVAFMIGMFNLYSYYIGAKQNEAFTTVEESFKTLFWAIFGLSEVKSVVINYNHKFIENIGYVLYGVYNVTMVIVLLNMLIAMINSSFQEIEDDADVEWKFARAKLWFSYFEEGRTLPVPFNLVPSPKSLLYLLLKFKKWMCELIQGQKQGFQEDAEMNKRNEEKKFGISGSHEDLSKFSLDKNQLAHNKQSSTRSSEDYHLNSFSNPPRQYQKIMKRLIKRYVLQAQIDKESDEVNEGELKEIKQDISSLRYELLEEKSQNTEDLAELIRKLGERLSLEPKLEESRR

The target is the same in experiment [10]. Nature of the experiment: activation of mouse TRPC6 channel, confirmation, selectivity assay for TRPC4 activator project, cell-based, HEK293, membrane potential dye, duplicate (AID 434950;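 active = membrane potential signal rise above negative control mean plus 3 SD in both duplicates, also active in the earlier TRPC4 screen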). The conditions noted are these: HEK293 TRPC6, membrane potential fluorescence, at 10 µM; active compounds read high.
The target is the same in experiment [11]. Nature of the experiment: TRPC6 potentiation by TRPC4 potentiator hits, confirmation, selectivity assay for TRPC4 potentiator project, HEK293 cells, membrane potential dye, duplicate (AID 434952;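 active = compound raising the membrane signal above positive-control mean plus 3 SD in both repeats, and a primary screen hit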). The conditions noted are these: HEK293 TRPC6, membrane potential dye fluorescence, at 10 µM, maximal acetylcholine added after compound; active compounds read high.
The target of experiment [12] is Short transient receptor potential channel 4 (Mus musculus) (UniProt Q9QUQ5). Nature of the experiment: calcium flux activators in TRPC4/5HT1a cells, counter-screen for TRPC4 activator project, cell-based, second counter screen, HEK293 TRPC4/5HT1a, Fluo-4 (AID 434977;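 active = calcium signal rise above buffer-control mean plus 5 SD in both duplicates, and also a hit in the primary screen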). The conditions noted are these: Fluo-4 calcium flux, at 10 µM; active compounds read high.
Experiment [13] in a line: calcium flux inhibitors in TRPC4/5HT1a cells, confirmation, counter-screen for TRPC4 inhibitor project, cell-based, second counter screen, HEK293 TRPC4/5HT1a, Fluo-4 (AID 434978;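 active = primary screen active whose calcium signal fell more than 3 SD beyond the full-serotonin control mean in both duplicate plates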;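 for outcome: serotonin given first at submaximal then at maximal dose after compound preincubation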). The conditions noted are these: Fluo-4 calcium flux, at 10 µM, serotonin added to trigger calcium flux; active compounds read high.
The subject of experiment [14] is TRPC4 (mouse), co-expressed with 5HT1a in HEK293. Nature of the experiment: calcium flux potentiators in TRPC4/5HT1a cells, confirmation, counter-screen for TRPC4 potentiator project, cell-based, second counter screen, HEK293 TRPC4/5HT1a, Fluo-4 (AID 434979;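 active = signal rise over 3 SD above mean of control wells given weak agonist, in both repeats and first screen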). The conditions noted are these: Fluo-4 calcium flux, at 10 µM, serotonin added at its EC20 dose; active compounds read high.

Experiment [15] can be described thus: calcium flux activation in mu-opioid HEK293 cells, confirmation, counter-screen for TRPC4 activator project, cell-based, HEK293 mu-opioid receptor line (AID 449723;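 active = hit in primary screen, with calcium signal over 5 SD above buffer well mean in both duplicates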;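 note: counter screen cells carry the mu-opioid receptor alone and lack TRPC4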). The conditions noted are these: Fluo-4 calcium fluorescence, at 10 µM; active compounds read high.
The nature of experiment [16]: calcium flux enhancement in mu-opioid HEK293 cells, confirmation, counter-screen for TRPC4 allosteric potentiator project, cell-based, HEK293 mu-opioid receptor line (AID 449724;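 active = calcium signal rise more than 3 SD above the low-dose agonist control mean, in both duplicate plates and the primary screen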;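 note: HEK293 cells carrying mu-opioid receptor only with no TRPC4 channel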). The conditions noted are these: Fluo-4 calcium flux, at 10 µM, compound added before EC20 DAMGO stimulus; active compounds read high.

Drawing on PubChem BioAssay, this text covers outcome and inhibition for 16 compounds.

For some of these results: Potency and affinity values are given separately. Calls of active or inactive are those of the source.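 Rule for the calls, unless noted: active = fluorescence ratio normalized to control raised more than 50% in primary screen plus both repeat runs; inactive = the rest.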

By inhibition is commonly meant the change of the read-out against control, counted positive when it falls. On to `O/N=C/c1ccccc1Oc1ccc(Cl)cc1`, for which the outcome in [1], in [2], in [3], in experiment [4], in experiment [6] and in experiment [7] was inactive. For the same compound, the result in [8], in experiment [9], in [10], in experiment [11], in [12] and in experiment [14] was inactive. In addition, the result in [15] and in [16] was inactive. The inhibition is 98% (active) in [5] and 7.58% (active) in experiment [13].
Turning to `c1ccc2c(N3CCCCC3)nc(N3CCOCC3)nc2c1`, the outcome in experiment [1], in experiment [2], in experiment [3], in [4], in experiment [6] and in experiment [7] was inactive. The result in experiment [8], in experiment [9], in [10], in experiment [11], in experiment [12] and in experiment [14] was inactive. Further, the outcome in experiment [15] and in experiment [16] was inactive. Also, the results for the inhibition in experiment [5] and in [13] were 84% (active) and 30.8% (active), respectively.
As for `CCOC(=O)C1(Cc2cccc(OC)c2)CCN(Cc2ccc(OC)c(O)c2)CC1`, the outcome in experiment [1], in [2], in experiment [3], in [4], in experiment [5] and in experiment [6] was inactive. Besides, the result in experiment [7], in experiment [8], in [9], in experiment [10], in experiment [11] and in experiment [12] was inactive. Further, the result in experiment [13], in [14], in experiment [15] and in [16] was inactive.
For `CN1/C(=C\C(=O)C[n+]2ccc3ccccc3c2)C(C)(C)c2ccccc21`, the result in experiment [1], in experiment [2], in experiment [3], in experiment [4], in experiment [6] and in [7] was inactive. The result in [8], in experiment [9], in experiment [10], in experiment [11], in experiment [12] and in experiment [13] was inactive. Besides, the outcome in experiment [14], in experiment [15] and in [16] was inactive. In addition, the inhibition in experiment [5] was 96% (active).
`CC(=O)N1CCN(c2ccccc2NC(=O)c2ccc3ccccc3c2)CC1`: the result in [1], in experiment [2], in experiment [3], in experiment [4], in experiment [7] and in experiment [8] was inactive. Further, the compound was classed as inactive in experiment [9], in experiment [10], in experiment [11], in experiment [12], in experiment [14] and in experiment [15]. Further, the outcome in experiment [16] was inactive. The inhibition in experiment [5] is 85% (active); in [6], 74% (active); in experiment [13] it was 36.5% (active).
In the case of `Cc1cc([N+](=O)[O-])ccc1NCc1ccccc1`, the result in experiment [1], in experiment [2], in experiment [3], in experiment [4], in [7] and in [8] was inactive. Besides, the outcome in [9], in experiment [10], in experiment [11], in experiment [12], in experiment [13] and in [14] was inactive. The outcome in experiment [15] and in experiment [16] was inactive. Further, the inhibition is 97% (active) in experiment [5] and 44% (active) in experiment [6].
In the case of `CCCCNCc1cc(Cl)c(OCCC)c(OCC)c1`, the result in experiment [1], in [2], in experiment [3], in experiment [4], in experiment [6] and in experiment [7] was inactive. The result in [8], in experiment [9], in experiment [10], in experiment [11], in [12] and in [13] was inactive. Besides, the outcome in [14], in [15] and in experiment [16] was inactive. The inhibition in experiment [5] is 86% (active).
As for `CNc1nc(NCc2ccccc2)c2ccccc2n1`, the result in experiment [1], in experiment [2], in experiment [3], in [4], in experiment [5] and in experiment [7] was inactive. In addition, the outcome in experiment [8], in experiment [10], in experiment [11], in experiment [12], in experiment [14] and in [15] was inactive. Besides, in experiment [16], the outcome was inactive. The values for the inhibition in experiment [6], in experiment [9] and in [13] were 69% (active), 50.5% (active) and 26.9% (active), respectively.
`CCOC(=O)CSc1nc2c(sc(=S)n2-c2ccccc2OC)c(=O)n1-c1ccccc1OC`: the outcome in experiment [1], in experiment [2], in [3], in experiment [4], in experiment [7] and in experiment [8] was inactive. For the same compound, the result in [9], in experiment [10], in [11], in [12], in experiment [14] and in experiment [15] was inactive. Further, the result in [16] was inactive. The values for the inhibition in experiment [5], in experiment [6] and in experiment [13] were 71% (active), 38% (active) and 31.3% (active), respectively.
Turning to `COc1ccccc1N(C(=O)c1snc(C(N)=O)c1N)C(C(=O)NC1CCCC1)c1ccc2ncccc2c1` (stereo unspecified), the result in experiment [1], in [2], in experiment [3], in experiment [4], in experiment [6] and in [7] was inactive. For the same compound, the result in experiment [8], in experiment [9], in experiment [10], in experiment [11], in experiment [12] and in [14] was inactive. The outcome in experiment [15] and in experiment [16] was inactive. For the same compound, the values for the inhibition in [5] and in experiment [13] were 41% (active) and 40.6% (active), respectively.
On to `Cc1cc(Nc2cccc(O)c2)c2ccccc2n1`, for which the result in [1], in experiment [2], in [3], in [4], in experiment [6] and in experiment [7] was inactive. Further, the result in [8], in experiment [10], in experiment [11], in experiment [12], in [13] and in experiment [14] was inactive. In addition, the outcome in experiment [15] and in [16] was inactive. Also, the inhibition in experiment [5] was 86% (active); in experiment [9] it was 55% (active).
Regarding `COc1ccccc1Nc1nc(NCC2CCCO2)c2ccccc2n1` (stereo unspecified), the result in [1], in experiment [2], in experiment [3], in experiment [4], in experiment [7] and in experiment [8] was inactive. Moreover, the call in experiment [10], in [11], in experiment [12], in [14], in experiment [15] and in experiment [16] was inactive. In addition, the inhibition is 91% (active) in experiment [5], 50% (active) in experiment [6], 10% (active) in [9] and 31.5% (active) in [13].
`CCCc1noc2c1/C(=N\O)CC(CC(C)SCC)C2` (stereo unspecified): the result in experiment [1], in [2], in experiment [3], in experiment [4], in experiment [6] and in [7] was inactive. Besides, the result in experiment [8], in experiment [9], in experiment [10], in [11], in experiment [12] and in experiment [14] was inactive. Moreover, the outcome in [15] and in [16] was inactive. Further, the inhibition in [5] was 92% (active); in [13], 14.8% (active).
Regarding `CCOc1c(Cl)cc(CNCC(O)c2ccccc2)cc1OC` (stereo unspecified), the result in [1], in experiment [2], in [3], in experiment [4], in [6] and in experiment [7] was inactive. Also, the result in experiment [8], in experiment [9], in experiment [10], in [11], in [12] and in experiment [13] was inactive. Also, the outcome in experiment [14], in experiment [15] and in experiment [16] was inactive. Besides, in [5], the inhibition is 86% (active).
For the compound `CCCCc1nc(SCCOC)c2c(=O)n(C)c(=O)n(C)c2n1`, the outcome in experiment [1], in [2], in experiment [3], in [4], in experiment [6] and in experiment [7] was inactive. For the same compound, the result in experiment [8], in experiment [9], in experiment [10], in [11], in experiment [12] and in experiment [14] was inactive. Besides, the outcome in [15] and in experiment [16] was inactive. Further, the inhibition in [5] is 88% (active); in [13], 12.3% (active).
As for `COc1ccc(C(CNC(=O)c2oc3ccc(Cl)cc3c2C)N2CCCCC2)cc1` (stereo unspecified), the outcome in experiment [1], in [2], in experiment [3], in experiment [4], in experiment [6] and in [7] was inactive. The result in [8], in experiment [9], in experiment [10], in experiment [11], in [12] and in experiment [13] was inactive. Besides, the outcome in experiment [14], in experiment [15] and in experiment [16] was inactive. In addition, the inhibition in experiment [5] is 83% (active).
